# Results reported in PubChem BioAssay (NCI).
# This is part of a sample that, as a whole, favours compounds with a hit. Of some 83,000 tested, about 20% had one in any assay.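 The endpoint reported here, percent growth, reads 100 for growth as untreated, 0 for no net growth and -100 for all cells dead.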 Values without a mark were called inactive. Active and inactive are the calls of the source. Rule for the calls: active = growth percent below 10; inactive = the rest.
# What was measured:
# Experiment in all cases: NCI-60 one-dose screen, 48 h (100 = growth as untreated, 0 = no growth, -100 = all killed)
# EKVX NSCLC = details: 10 µM
# SN12C renal = details: 10 µM unless noted
# UO-31 renal = details: 10 µM unless noted
# TK-10 renal = details: 10 µM unless noted
# ACHN renal = details: 10 µM unless noted
# CAKI-1 renal = details: 10 µM unless noted
# A498 renal = details: 10 µM unless noted
# MOLT-4 leukemia = details: 10 µM unless noted
# SR leukemia = details: 10 µM unless noted
# OVCAR-8 ovarian = details: 10 µM unless noted
# OVCAR-5 ovarian = details: 10 µM unless noted
# OVCAR-4 ovarian = details: 10 µM unless noted
# SK-OV-3 ovarian = details: 10 µM unless noted
# IGROV1 ovarian = details: 10 µM unless noted
# OVCAR-3 ovarian = details: 10 µM unless noted
# NCI/ADR-RES ovarian = details: 10 µM unless noted
# CCRF-CEM leukemia = details: 10 µM
# RPMI-8226 leukemia = details: 10 µM unless noted
# HS 578T breast = details: 10 µM unless noted
SMILES,growth (EKVX NSCLC),growth (SN12C renal),growth (UO-31 renal),growth (TK-10 renal),growth (ACHN renal),growth (CAKI-1 renal),growth (A498 renal),growth (MOLT-4 leukemia),growth (SR leukemia),growth (OVCAR-8 ovarian),growth (OVCAR-5 ovarian),growth (OVCAR-4 ovarian),growth (SK-OV-3 ovarian),growth (IGROV1 ovarian),growth (OVCAR-3 ovarian),growth (NCI/ADR-RES ovarian),growth (CCRF-CEM leukemia),growth (RPMI-8226 leukemia),growth (HS 578T breast)
COc1cc(-c2nn(-c3ccc(NC(=O)c4cc(Cl)cc(Cl)c4)cc3)cc2-c2ccncc2)ccc1Cl,80.1%,91.9%,65.7%,69.4%,94.9%,38.8%,78.9%,27.6%,14.6%,96.9%,95.7%,100%,111%,116%,81%,84.2%,,,
COC(=O)C(Cc1cnc[nH]1)N1CC(=O)N2[C@@H](c3ccccc3)SC[C@H]2C1=O (stereo not given in full),101%,107%,88.4%,,106%,94.1%,95.9%,99.7%,106%,98.4%,103%,111%,115%,116%,111%,107%,99.6%,105%,106%
O=Nc1ccc(O)c2ccccc12,32.7%,-50.1% (active),38%,5.45% (active),19.9%,14.1%,118%,59.3%,,7.56% (active),1.31% (active),-96.5% (active),99.9%,2.08% (active),-6.85% (active),-0.605% (active),5.22% (active),-12.1% (active),53.2%
Cc1cc2cn3c4ccc(O)cc4[nH]c(=O)c3c2cc1C,41.3%,38.5%,3.07% (active),0.912% (active),11.8%,-5.2% (active),18.6%,-18.2% (active),-16.1% (active),-13.2% (active),32.6%,,,-1.79% (active),-34.9% (active),3.46% (active),-7.53% (active),-37% (active),-31.8% (active)
O=c1[nH]c2cc(O)ccc2n2cc3c(F)cccc3c12,25.2%,53.6%,12%,6.81% (active),24.5%,-8.76% (active),39.5%,6.71% (active),9.4% (active),24.6%,43.8%,,-4.03% (active),16.9%,30.3%,17.2%,49%,46.2%,-26.1% (active)
Cc1cc2cn3c4ccc(O)cc4nc(N)c3c2cc1C,37.2%,44.6%,6.2% (active),5.03% (active),7.58% (active),-4.28% (active),21.1%,5.17% (active),-23.5% (active),5.39% (active),28.9%,,,3% (active),16.5%,9.17% (active),11.5%,-20.1% (active),-16.3% (active)
COc1cc2cn3c4ccc(O)cc4[nH]c(=O)c3c2cc1OC,18.4%,37%,-32.2% (active),-22.6% (active),-26% (active),-51.7% (active),-20.6% (active),-9.94% (active),-17.5% (active),0.127% (active),30%,,,-3.23% (active),-13.9% (active),24.7%,5.83% (active),-2.13% (active),-11.2% (active)
O=C(Nc1ccc(-n2cc(-c3ccncc3)c(-c3ccc(Cl)c(O)c3)n2)cc1)Nc1ccc(Cl)c(C(F)(F)F)c1,1.43% (active),31.1%,-32.6% (active),-12.1% (active),2.3% (active),-32.5% (active),63.6%,-1.95% (active),,1.06% (active),30.1%,16.1%,3.02% (active),-0.0868% (active),2.48% (active),6.63% (active),,,-38.6% (active)
CCCCCCCCc1ccc(CCC(N)(CO)CO)cc1,,,-7.93% (active),16.6%,-37.2% (active),16.1%,90.1%,-28.3% (active),-32.8% (active),-68.6% (active),56.8%,,83.6%,-37.9% (active),-47.9% (active),9.65% (active),-5.69% (active),-23.2% (active),
O=[N+]([O-])c1ccc(-c2ncc(-c3ccc(O)cc3O)[nH]2)cc1,92.4%,101%,102%,124%,106%,,101%,99.1%,-28.9% (active),101%,125%,104%,116%,97.6%,105%,115%,-19.1% (active),74.1%,70.9%
CCCCn1c(Cc2ccc(OC)cc2)nc2cc(OC)c(OC)cc2c1=O,44.8%,88.6%,74.7%,67.2%,80.9%,,62%,49.1%,2.75% (active),78.2%,104%,73.6%,99.4%,81.3%,86.3%,72.5%,53.1%,26.1%,94.5%
CCN(CC)CCNc1ncnc2c1cnn2-c1ccc(Cl)cc1,82.8%,80.6%,,118%,92.6%,61.5%,73.1%,92.9%,,,89.6%,90.6%,99.7%,,63.1%,91.4%,50.8%,96.7%,77.5%
COc1ccc2c(c1)cn1c3ccc(O)cc3[nH]c(=O)c21,47.9%,40.2%,23.3%,13%,14.8%,22.2%,40.7%,19.2%,,15%,18.7%,28.6%,11.3%,13.2%,-21.9% (active),1.78% (active),18.5%,-20.2% (active),-22.9% (active)
O=C(Nc1cccc2[nH]c(C(F)(F)F)nc12)c1ccc(F)cc1,,81.8%,63%,113%,82.7%,84%,19%,65.5%,76.3%,90.1%,99.6%,80.3%,98.8%,85.8%,66%,92.1%,51.7%,30.4%,77.3%
COc1cc(-c2nn(-c3ccc(NC(=O)Nc4ccc(Cl)c(C(F)(F)F)c4)cc3)cc2-c2ccncc2)ccc1Cl,3.21% (active),26.2%,24.5%,-3.21% (active),5.32% (active),-5.53% (active),6.77% (active),1.77% (active),-1.8% (active),8.56% (active),25%,23.1%,10.7%,25.9%,10.9%,-1.19% (active),,,
Nc1nc(-c2cccc(Br)c2)cc(-c2cc3ccccc3oc2=O)n1,,99.9%,64.2%,74.8%,98.2%,92%,123%,82.4%,89.6%,97.2%,106%,,97.8%,67.2%,99.6%,105%,77.1%,98.7%,87.3%
N#Cc1c2cccnc2c2nnc3cc(Cl)c(Cl)cc3n12,80.8%,75%,30.8%,-31.8% (active),10.2%,-3.12% (active),80.9%,7.72% (active),,-19.5% (active),89.3%,-4.97% (active),90%,10.6%,-9.66% (active),-5.61% (active),29.1%,35.3%,-56.8% (active)
CCCCCCCCCC(C)NC(=O)CCl (stereo not given),,75.1%,83.7%,,93%,93.4%,91.3%,72.1%,,88.3%,107%,89.4%,103%,25.6%,89.3%,101%,,97.6%,102%
N#Cc1c2ncccc2c2nnc3cc(Cl)c(Cl)cc3n12,84.1%,110%,76.3%,,84.5%,70.3%,115%,98.9%,70.2%,87.6%,90.1%,108%,104%,72.9%,70.2%,99.8%,,,
